Data from PubChem BioAssay (NCATS).
Values without a mark were called inactive. The call rests on the fitted dose curve; in most records, active means well fitted curve in the direction sought with a large enough effect; inconclusive means small, poorly fitted or top-dose-only effect, or another doubt; inactive means no such curve, though single readings can be large or run the other way.

Experiment: Validation qHTS assay for inhibitors of Activation Induced Cytidine Deaminase (AID): UDG Counterscreen signal (AID 1347427); further: 0% is about no effect
Conditions: biochemical UDG counterscreen, fluorescence signal; series mostly up to 115 µM; activity, negative = inhibition: at the top concentration
Method in brief: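 Counterscreen read of UDG activity (2 U/mL, 4/3x) in the FRET deamination format with AID (1 uM, 4/3x), DJC20/DJC23 substrates (250 nM, 4x), 4 h at room temperature. NaOH stop, fluorescence at 560 ex/665 em.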

| SMILES | activity, negative = inhibition [%] |
| --- | --- |
| O=S(=O)(c1cccc2c(Cl)cccc12)N1CCCNCC1 | 18.8 |
| NC(=O)c1ccccc1 | -1.45 |
| Oc1cc(O)c2c(c1)O[C@H](c1ccc(O)c(O)c1)[C@@H](O)C2 | 10.4 |
| [N-]=[N+]=Nc1ccc(C(=O)CSC[C@H](NC(=O)CC[C@H](N)C(=O)O)C(=O)NCC(=O)O)cc1 | -1.96 |
| N#Cc1cc([N+](=O)[O-])c2sc(C(N)=O)[n+]([O-])c2c1 | 10.8 |
| CCN(CC)CCCCCCCCOC(=O)c1cc(OC)c(OC)c(OC)c1 | 8.4 |
| CN(C)CCC(c1ccc(Br)cc1)c1ccccn1 (centres undefined) | 3.83 |
| COc1ccc2c(c1)c(CC(=O)O)c(C)n2Cc1ccc(Cl)cc1 | -3.22 |
| O=C(N[C@@H](Cc1ccccc1)C(=O)CCl)OCc1ccccc1 | 1.54 |
| Nc1ncnc2c1c(-c1ccc(Oc3ccccc3)cc1)cn2C1CCCC1 | -13.9 |
| O=c1[nH]c2ccccc2c2ccccc12 | 9.2 |
| CN(CC[C@@H](Oc1ccc(C(F)(F)F)cc1)c1ccccc1)CC(=O)O | 11.4 |
| COc1cc([C@@H]2c3cc4c(cc3[C@H](O)C3COC(=O)[C@@H]32)OCO4)cc(OC)c1OC (some centres undefined) | 12.3 |
| Cc1nc(N=Nc2ccc(C(=O)O)cc2)c(COP(=O)(O)O)c(C=O)c1O | -2.17 |
| COc1cc(/C=C(\C#N)C(=O)Nc2nnc(C(F)(F)F)s2)ccc1OCc1ccc(C(F)(F)F)cc1C(F)(F)F | -14.4 |
| CN1Cc2sccc2C(c2ccc(O)c(O)c2)C1 (centres undefined) | 7.31 |
| Clc1nccc2c1ccc1ccccc12 | 10.6 |
| O=[N+]([O-])c1cccc2cn[nH]c12 | 13.1 |
| CCCCCCCCCC(=O)NC(CN1CCOCC1)[C@H](O)c1ccccc1 (some centres undefined) | -1.09 |
